Test [1] has as its target Estrogen receptor beta (Homo sapiens) (UniProt Q92731). The experiment in a line: OT_ER_ERbERb_0480: Odyssey Thera (OT) 8-hour HEK293T Protein-Complementation Assay for Estrogen Receptor-beta/-beta Homodimer (AID 2283357).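 Further: active means signal gain over DMSO baseline.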 The procedure, abridged:
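Fluorescence gain from complemented reporter fragments on ER-beta LBD homodimer in HEK293T was quantified against DMSO controls after 8 h treatment, fixation in 4% formaldehyde and Draq5 staining.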

Test [2] addresses human Peroxisome Proliferator-activated Receptor alpha (PPARa), PPARA (gene 5465) (UniProt Q07869). In words: NVS_NR_hPPARa: NovaScreen (NVS) Nuclear Receptor Binding Assay for human Peroxisome Proliferator-activated Receptor alpha (PPARa) (AID 2283359).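 Further: activity means loss of TR-FRET signal versus DMSO baseline.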 Put shortly:
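One-hour incubation, cell-free extracted protein, TR-FRET binding readout; signal loss vs DMSO scored. Screen: 25 uM duplicates, confirmatory dose series for actives.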

In test [3] the target is human Thyroid Receptor Alpha (TRa), THRA (gene 7067) (UniProt P10827). In words: NVS_NR_hTRa_Antagonist: NovaScreen (NVS) Nuclear Receptor Binding Assay for human Thyroid Receptor Alpha Antagonism (TRa) (AID 2283362).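 Further: activity is loss of signal relative to DMSO baseline.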 The procedure, abridged:
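In this biochemical format, receptor protein is dosed with chemical and read after 1 hour via AlphaLISA. Decreases from the DMSO baseline indicate antagonist activity; screening used 25 uM in duplicate before concentration-response confirmation.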

The target of test [4] is Nuclear receptor subfamily 1 group I member 2 (Homo sapiens) (UniProt O75469). In words: NVS_NR_hPXR: NovaScreen (NVS) Nuclear Receptor Binding Assay for human Pregnane X Receptor (PXR) (AID 2283365).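 Further: a drop in FRET signal versus DMSO baseline means the compound binds.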 Put shortly:
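Read-out: TR-FRET, human PXR, 2 h post-dosing, cell-free. Loss of signal vs DMSO taken as binding activity; 25 uM primary, concentration series secondary.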

The target in test [5] is Peroxisome proliferator-activated receptor gamma (Homo sapiens) (UniProt P37231). In words: NVS_NR_hPPARg: NovaScreen (NVS) Nuclear Receptor Binding Assay for human Peroxisome Proliferator-activated Receptor gamma (PPARg) (AID 2283370). The procedure, abridged: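 Extracted receptor protein, cell-free; compound incubated 2 h then fluorescence polarization read. Baseline: DMSO. Actives from 25 uM duplicate screen re-run across concentrations.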

The target in test [6] is Norway rat Vesicular Monoamine Transporter (VMAT2), neurotransmitter transporter, Slc18a2 (gene 25549) (UniProt Q01827). The experiment in a line: NVS_TR_rVMAT2: NovaScreen (NVS) Transporter Assay for Norway rat Vesicular Monoamine Transporter (VMAT2), neurotransmitter transporter (AID 2283376).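 Further: actives lower the bound radioligand signal below the DMSO level.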 Put shortly: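 Binding endpoint from rat forebrain tissue, cell-free; 1 h incubation; filtered radioligand counted; 25 uM duplicate primary then dose series; DMSO negative control.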

The target in test [7] is human Norepinephrine Transporter (NET), SLC6A2 (gene 6530) (UniProt P23975). The experiment in a line: NVS_TR_hNET: NovaScreen (NVS) Transporter Assay for human Norepinephrine Transporter (NET) (AID 2283377).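 Further: cell-free membrane protein extracted from CHO cells expressing human NET.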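 On AC50: displacement of radioligand from human NET seen as loss of scintillation signal.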 Put shortly:
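In this cell-free binding screen, chemicals at 25 uM (duplicate) compete with a radioligand for CHO-derived human NET over 1 hour, with filter-based radiodetection.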

The target of test [8] is mouse Estrogen Receptor alpha (Era), Esr1 (gene 13982) (UniProt P19785). The experiment in a line: NVS_NR_mERa: NovaScreen (NVS) Nuclear Receptor Binding Assay for mouse Estrogen Receptor alpha (Era) (AID 2283378).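 Further: hit means loss of bound radioligand signal relative to DMSO.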 Put shortly:
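Measurements come from scintillation counting after filtration, taken 18 hours after chemicals were added to a cell-free mouse Era preparation with radioligand. Screening was duplicate at 25 uM, with concurrent positive and negative controls and confirmatory concentration series for actives.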

Test [9] addresses Estrogen receptor beta (Homo sapiens) (UniProt Q92731). In words: OT_ER_ERbERb_1440: Odyssey Thera (OT) 24-hour HEK293T Protein-Complementation Assay for Estrogen Receptor-beta/-beta Homodimer (AID 2283380).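 Further: fluorescence gain from ER beta LBD homodimer complementation read by laser scanning cytometry; scored as signal increase over DMSO baseline for both agonists and antagonists.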 Put shortly:
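HEK293T cells stably expressing human ER-beta LBD (aa 310-547) PCA homodimer pair, dosed 24 h; formaldehyde-fixed, Draq5-stained. Readout: increase in nuclear (agonist) or nuclear plus cytoplasmic (antagonist) fluorescence intensity versus DMSO, gain-of-signal fitting.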

Test [10] addresses Estrogen receptor (Homo sapiens) (UniProt P03372). In words: OT_ERa_GFPERaERE_0480: Odyssey Thera (OT) 8-hour HeLa Transcription Induction Assay for Estrogen Receptor (AID 2283381; active means hit-call score of the fitted dose curve at least 0.9, where 1 is the maximum; inactive means score below 0.9). Put shortly:
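Human cervical HeLa cells were treated for 8 hours, after which ERE-driven GFP induction was measured by fluorescence microscopy; increases over DMSO baseline defined activity.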

For test [11] the target is unchanged. The experiment in a line: OT_ERa_GFPERaERE_0120: Odyssey Thera (OT) 2-hour HeLa Transcription Induction Assay for Estrogen Receptor (AID 2283382). The procedure, abridged:
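Cells (human cervical HeLa) receive compound, incubate 2 hours, then are imaged for fluorescent reporter induction. Images are quantified by high content analysis, and activity is fitted as gain of signal against DMSO.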

Test [12] relates to rat Norepinephrine Transporter (NET), gene 83511. The experiment in a line: NVS_TR_rNET: NovaScreen (NVS) Transporter Assay for rat Norepinephrine Transporter (NET) (AID 2283373). Put shortly:
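Competitive radioligand displacement at the rat NET using forebrain membrane preparations, 1 h incubation, filter-based scintillation readout. Primary testing in duplicate at a single 25 uM concentration; confirmed actives retested across concentrations.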

In test [13] the target is Agonist Androgen Response Element (ARE), AR (gene 367) (UniProt P10275). The experiment in a line: OT_AR_ARELUC_AG_1440: Odyssey Thera (OT) 24-hour CHO-K1 Luciferase Assay for Agonist Androgen Response Element (ARE) (AID 2283379). The procedure, abridged: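 Luminescence increase above DMSO, read after a 24 h compound treatment of CHO-K1 cells expressing an androgen response element luciferase reporter, gives the single primary endpoint; concentration-response fitting used the positive direction.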

The target of a further test is PGR (gene 5241) (UniProt P06401). In words: NVS_NR_hPR: NovaScreen (NVS) Nuclear Receptor Binding Assay for human Progestron Receptor (PR) (AID 2283360).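 Further: active means loss of bound radioligand signal versus DMSO baseline.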 The procedure, abridged:
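T47D-derived receptor preparation, cell-free, with tritiated or iodinated radioligand displacement measured by scintillation 18 h post-dosing. Single 25 uM duplicate screen, then concentration series; signal loss relative to DMSO.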

Test [14] deals with Retinoic acid receptor alpha (Homo sapiens) (UniProt P10276). The experiment in a line: NVS_NR_hRARa_Agonist: NovaScreen (NVS) Nuclear Receptor Binding Assay for human Retinoic Acid Alpha Receptor Agonism (RAR) (AID 2283361). The procedure, abridged: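 Compounds screened at 25 uM, duplicate, then in concentration series if active. Detection: TR-FRET gain of signal versus DMSO after 2 h with cell-free extracted RARα.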

Test [15] concerns the target rat Androgen Receptor (AR), Ar (gene 24208) (UniProt P15207). The experiment in a line: NVS_NR_rAR: NovaScreen (NVS) Nuclear Receptor Binding Assay for rat Androgen Receptor (AR) (AID 2283366). The procedure, abridged:
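Actives from a duplicate single-concentration (25 uM) primary run went on to concentration series. Displacement of radioligand was counted by filtration and scintillation, 18 h post-dose, using prostate extracts from testosterone-pretreated rats, with DMSO as baseline.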

The target in test [16] is human Adenosine Transporter (Adot), SLC29A1 (gene 2030) (UniProt Q99808). In words: NVS_TR_hAdoT: NovaScreen (NVS) Transporter Assay for human Adenosine Transporter (Adot) (AID 2283368). The procedure, abridged:
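Binding displacement on U937 extracted protein, read 1 h post-dose by filtration and scintillation counting. Primary duplicate test at 25 uM, then singleton concentration series with 50 uM top; DMSO baseline.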

Test [17] concerns the target guinea pig Sigma Receptor, Non-selective Binding, SIGMAR1 (gene 100135589) (UniProt Q60492). The experiment in a line: NVS_OR_gSIGMA_NonSelective: NovaScreen (NVS) Nuclear Receptor Binding Assay for guinea pig Sigma Receptor, Non-selective Binding (AID 2283367). Put shortly:
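Test chemicals were screened in duplicate at 25 uM, then in concentration series if active, against radioligand binding to guinea pig brain membranes; filtration and scintillation counting at 1 h measured remaining bound ligand.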

“And” between values parts separate entries of the source, which are not always exact repeats. Equal entries are not always repeated. Records with an inconclusive call do not appear. More than one record can exist for a structure, and the calls need not agree. The source made the active and inactive calls. How the source made its calls, unless noted: active means hit-call score of the fitted dose curve at least 0.9, where 1 is the maximum; inconclusive means response in the unintended direction; inactive means score below 0.9.

Nuclear receptor subfamily 1 group I member 2 (Homo sapiens), sequence (O75469 whole entry, looked up): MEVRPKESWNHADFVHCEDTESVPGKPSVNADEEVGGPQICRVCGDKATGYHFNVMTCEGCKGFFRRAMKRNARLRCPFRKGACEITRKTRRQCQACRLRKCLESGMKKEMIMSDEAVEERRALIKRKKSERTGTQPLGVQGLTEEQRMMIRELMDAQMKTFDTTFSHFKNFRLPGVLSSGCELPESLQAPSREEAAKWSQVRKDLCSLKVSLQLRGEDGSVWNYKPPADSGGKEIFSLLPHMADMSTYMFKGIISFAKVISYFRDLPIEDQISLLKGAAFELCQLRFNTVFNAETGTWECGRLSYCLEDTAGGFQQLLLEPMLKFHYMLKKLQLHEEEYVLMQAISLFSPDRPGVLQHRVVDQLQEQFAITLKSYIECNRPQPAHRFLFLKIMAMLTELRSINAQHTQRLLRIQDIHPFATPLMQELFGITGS
rat Androgen Receptor (AR), Ar (gene 24208), sequence (P15207 whole entry, looked up): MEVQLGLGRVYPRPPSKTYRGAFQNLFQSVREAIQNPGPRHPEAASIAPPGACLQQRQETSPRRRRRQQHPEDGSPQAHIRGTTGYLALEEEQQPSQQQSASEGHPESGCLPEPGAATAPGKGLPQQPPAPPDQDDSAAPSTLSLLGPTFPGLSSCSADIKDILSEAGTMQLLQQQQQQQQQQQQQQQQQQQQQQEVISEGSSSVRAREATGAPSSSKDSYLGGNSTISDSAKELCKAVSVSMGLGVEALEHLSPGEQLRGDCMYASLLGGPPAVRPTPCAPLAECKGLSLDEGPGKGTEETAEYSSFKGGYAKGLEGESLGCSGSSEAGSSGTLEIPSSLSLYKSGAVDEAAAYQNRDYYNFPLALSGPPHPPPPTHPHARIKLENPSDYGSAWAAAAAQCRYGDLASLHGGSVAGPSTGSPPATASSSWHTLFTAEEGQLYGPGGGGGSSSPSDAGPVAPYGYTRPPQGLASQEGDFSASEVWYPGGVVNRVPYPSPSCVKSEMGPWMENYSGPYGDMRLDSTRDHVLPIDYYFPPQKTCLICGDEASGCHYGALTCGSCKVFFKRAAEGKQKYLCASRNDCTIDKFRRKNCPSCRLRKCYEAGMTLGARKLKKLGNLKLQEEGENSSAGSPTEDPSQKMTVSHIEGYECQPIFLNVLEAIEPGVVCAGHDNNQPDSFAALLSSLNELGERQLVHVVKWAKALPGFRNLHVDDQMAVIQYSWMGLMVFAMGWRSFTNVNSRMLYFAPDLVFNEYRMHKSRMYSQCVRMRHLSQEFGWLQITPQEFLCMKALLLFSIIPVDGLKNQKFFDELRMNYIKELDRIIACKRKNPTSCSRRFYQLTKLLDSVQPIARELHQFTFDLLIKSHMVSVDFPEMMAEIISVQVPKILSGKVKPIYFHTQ
Estrogen receptor beta (Homo sapiens), sequence (Q92731 whole entry, looked up, the tested form may be a part): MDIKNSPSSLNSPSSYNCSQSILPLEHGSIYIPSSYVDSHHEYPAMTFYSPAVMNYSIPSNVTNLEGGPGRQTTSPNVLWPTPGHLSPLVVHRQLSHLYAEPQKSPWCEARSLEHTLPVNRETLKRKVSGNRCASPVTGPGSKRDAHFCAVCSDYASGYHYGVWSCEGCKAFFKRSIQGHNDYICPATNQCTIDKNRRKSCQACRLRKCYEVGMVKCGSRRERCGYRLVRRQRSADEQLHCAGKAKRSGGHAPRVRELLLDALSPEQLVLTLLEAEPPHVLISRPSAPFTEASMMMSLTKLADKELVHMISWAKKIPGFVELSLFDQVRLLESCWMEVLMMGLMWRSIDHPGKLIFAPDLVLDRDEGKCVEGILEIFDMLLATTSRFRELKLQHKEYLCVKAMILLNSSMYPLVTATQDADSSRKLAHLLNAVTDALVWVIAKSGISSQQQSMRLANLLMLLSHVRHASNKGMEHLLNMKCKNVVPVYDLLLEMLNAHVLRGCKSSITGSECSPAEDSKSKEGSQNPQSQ
PGR (gene 5241), sequence (P06401 whole entry, looked up): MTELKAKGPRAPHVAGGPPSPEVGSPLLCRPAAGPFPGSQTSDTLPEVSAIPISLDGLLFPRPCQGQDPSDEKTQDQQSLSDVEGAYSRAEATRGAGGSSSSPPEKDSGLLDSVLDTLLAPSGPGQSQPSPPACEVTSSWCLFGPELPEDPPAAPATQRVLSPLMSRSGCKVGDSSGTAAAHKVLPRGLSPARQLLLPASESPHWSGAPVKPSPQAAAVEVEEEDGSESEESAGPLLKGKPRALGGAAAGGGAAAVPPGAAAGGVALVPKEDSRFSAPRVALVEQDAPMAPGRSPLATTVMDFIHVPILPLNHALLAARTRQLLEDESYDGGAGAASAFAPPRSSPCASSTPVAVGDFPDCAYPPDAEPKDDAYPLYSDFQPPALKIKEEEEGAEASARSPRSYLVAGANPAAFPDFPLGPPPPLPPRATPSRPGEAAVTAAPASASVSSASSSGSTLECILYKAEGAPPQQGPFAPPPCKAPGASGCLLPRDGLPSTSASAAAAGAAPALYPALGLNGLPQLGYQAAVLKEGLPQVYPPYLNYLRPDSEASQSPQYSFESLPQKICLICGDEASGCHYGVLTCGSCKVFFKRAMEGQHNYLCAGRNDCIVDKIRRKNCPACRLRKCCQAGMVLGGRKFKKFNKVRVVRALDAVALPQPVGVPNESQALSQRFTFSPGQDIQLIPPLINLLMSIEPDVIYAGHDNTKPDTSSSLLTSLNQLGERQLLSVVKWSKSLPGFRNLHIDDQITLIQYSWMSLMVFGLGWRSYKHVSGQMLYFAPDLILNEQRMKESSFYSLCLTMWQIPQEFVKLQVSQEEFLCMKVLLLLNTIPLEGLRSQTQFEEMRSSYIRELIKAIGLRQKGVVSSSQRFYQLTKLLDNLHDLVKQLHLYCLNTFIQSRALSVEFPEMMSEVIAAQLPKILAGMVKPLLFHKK
guinea pig Sigma Receptor, Non-selective Binding, SIGMAR1 (gene 100135589), sequence (Q60492 whole entry, looked up): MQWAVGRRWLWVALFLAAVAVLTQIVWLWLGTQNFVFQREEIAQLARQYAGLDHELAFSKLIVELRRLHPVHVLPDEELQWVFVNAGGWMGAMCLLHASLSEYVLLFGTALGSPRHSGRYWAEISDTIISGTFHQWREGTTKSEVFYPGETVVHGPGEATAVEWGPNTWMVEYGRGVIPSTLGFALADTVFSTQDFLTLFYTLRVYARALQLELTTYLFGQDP
human Thyroid Receptor Alpha (TRa), THRA (gene 7067), sequence (P10827 whole entry, looked up): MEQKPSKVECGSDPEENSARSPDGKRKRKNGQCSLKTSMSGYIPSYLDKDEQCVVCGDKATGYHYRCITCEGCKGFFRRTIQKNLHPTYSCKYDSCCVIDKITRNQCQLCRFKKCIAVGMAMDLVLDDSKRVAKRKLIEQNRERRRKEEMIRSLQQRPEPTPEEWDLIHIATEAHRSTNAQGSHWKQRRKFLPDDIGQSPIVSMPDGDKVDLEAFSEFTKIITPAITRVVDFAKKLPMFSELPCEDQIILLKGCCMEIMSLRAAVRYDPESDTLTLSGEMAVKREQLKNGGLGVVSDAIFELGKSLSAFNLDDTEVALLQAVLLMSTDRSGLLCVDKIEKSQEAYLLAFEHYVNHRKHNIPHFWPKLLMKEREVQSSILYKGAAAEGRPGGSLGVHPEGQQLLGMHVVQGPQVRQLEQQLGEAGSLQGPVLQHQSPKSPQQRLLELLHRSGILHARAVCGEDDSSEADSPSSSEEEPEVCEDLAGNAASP
Agonist Androgen Response Element (ARE), AR (gene 367), sequence (P10275 whole entry, looked up): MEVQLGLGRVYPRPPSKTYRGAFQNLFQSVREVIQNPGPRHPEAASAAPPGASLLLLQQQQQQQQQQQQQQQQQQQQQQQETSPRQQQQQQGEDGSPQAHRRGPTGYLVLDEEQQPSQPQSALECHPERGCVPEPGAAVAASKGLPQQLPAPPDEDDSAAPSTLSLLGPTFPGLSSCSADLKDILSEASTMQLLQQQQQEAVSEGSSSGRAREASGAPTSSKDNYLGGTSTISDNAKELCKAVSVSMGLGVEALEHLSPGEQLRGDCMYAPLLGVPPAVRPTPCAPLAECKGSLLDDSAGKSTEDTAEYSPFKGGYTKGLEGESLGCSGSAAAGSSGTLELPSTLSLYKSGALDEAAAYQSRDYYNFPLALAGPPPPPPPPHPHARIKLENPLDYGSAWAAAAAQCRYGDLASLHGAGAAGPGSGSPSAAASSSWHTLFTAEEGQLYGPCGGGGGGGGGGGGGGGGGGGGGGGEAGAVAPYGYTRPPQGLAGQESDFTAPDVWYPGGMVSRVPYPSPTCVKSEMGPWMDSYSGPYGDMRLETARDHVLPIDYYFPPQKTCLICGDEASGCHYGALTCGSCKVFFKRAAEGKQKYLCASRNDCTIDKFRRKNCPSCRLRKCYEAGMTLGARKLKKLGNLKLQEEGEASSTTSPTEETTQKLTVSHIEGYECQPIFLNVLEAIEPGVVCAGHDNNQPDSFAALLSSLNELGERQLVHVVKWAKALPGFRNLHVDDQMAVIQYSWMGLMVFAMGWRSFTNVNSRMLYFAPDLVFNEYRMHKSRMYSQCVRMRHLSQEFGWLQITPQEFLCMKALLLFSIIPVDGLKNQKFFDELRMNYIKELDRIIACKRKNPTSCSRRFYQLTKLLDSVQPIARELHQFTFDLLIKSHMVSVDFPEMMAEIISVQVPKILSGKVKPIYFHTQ
Peroxisome proliferator-activated receptor gamma (Homo sapiens), sequence (P37231 whole entry, looked up): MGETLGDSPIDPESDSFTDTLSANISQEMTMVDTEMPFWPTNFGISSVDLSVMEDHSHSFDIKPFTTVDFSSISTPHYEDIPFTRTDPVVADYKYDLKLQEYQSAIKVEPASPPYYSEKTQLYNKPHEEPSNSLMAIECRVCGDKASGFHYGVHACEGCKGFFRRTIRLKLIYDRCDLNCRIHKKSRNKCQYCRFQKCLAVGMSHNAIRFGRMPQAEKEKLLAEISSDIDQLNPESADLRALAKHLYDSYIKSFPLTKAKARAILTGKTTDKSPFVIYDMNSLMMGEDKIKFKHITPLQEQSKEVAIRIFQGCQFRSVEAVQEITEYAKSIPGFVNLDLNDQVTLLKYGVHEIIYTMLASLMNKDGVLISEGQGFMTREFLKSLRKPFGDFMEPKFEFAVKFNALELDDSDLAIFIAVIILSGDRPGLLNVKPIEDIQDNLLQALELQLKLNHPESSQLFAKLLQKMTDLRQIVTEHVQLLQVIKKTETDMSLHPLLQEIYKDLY

In general, AC50 refers to the midpoint of the concentration-response curve, whichever way the signal moves. In the case of `COc1ccc(C(c2ccc(OC)cc2)C(Cl)(Cl)Cl)cc1`, the AC50 was 3.79 µM (active) and 3.62 µM (active) and 3.92 µM (active) in [1]; 3.48 µM (active) in test [8]; 4.01 µM (active) and 3.74 µM (active) and 3.97 µM (active) in [9]; 3.09 µM (active) and 3.24 µM (active) and 3.47 µM (active) in test [10]; 2.7 µM (active) and 2.88 µM (active) and 2.66 µM (active) in test [11]. Also, the result in [2], in test [3], in [4], in [5], in [6] and in [7] was inactive.
As for `COP(N)(=O)SC` (centres undefined), the call in test [1], in test [5], in test [9], in test [10] and in test [11] was inactive.
On to `COc1cnc(OC)n2nc(NS(=O)(=O)c3c(OCC(F)F)cccc3C(F)(F)F)nc12`, for which the compound was called inactive in test [1], in test [5], in [9], in [10] and in [11].
On to `CC1=C(C(=O)Nc2ccccc2)SCCO1`, for which the call in test [1], in [13], in test [9], in test [10] and in test [11] was inactive. Besides, the values for the AC50 in test [12] and in test [7] were 8.37 µM (active) and 11.6 µM (active), respectively.
Turning to `CCCN(CCC)c1c([N+](=O)[O-])cc(S(N)(=O)=O)cc1[N+](=O)[O-]`, the result in test [2], in [14], in [3], in [5], in test [9] and in test [10] was inactive. Besides, the result in [11] was inactive. In addition, the AC50 is 4.36 µM (active) with PGR (gene 5241), 6.68 µM (active) in [4] and 0.0071 µM (active) in test [5].
For the compound `CO/C=C(/C(=O)OC)c1ccccc1Oc1cc(Oc2ccccc2C#N)ncn1`, the result (in the test with PGR (gene 5241); in [3]; in test [4]; in test [15]; in [16]; in test [5]) was inactive. The compound was called inactive in test [13], in test [9], in [10] and in [11].
As to `O=C(O)c1nc(Cl)ccc1Cl`, the call in test [10] and in [11] was inactive.
Turning to `CCCC1COC(Cn2cncn2)(c2ccc(Cl)cc2Cl)O1` (centres undefined), the compound was classed as inactive (with PGR (gene 5241); in test [4]; in test [15]; in test [5]; in [13]; in test [10]). Moreover, the compound was classed as inactive in test [11]. The AC50 in test [17] is 25 µM (active).
For `C=CCC1=C(C)C(OC(=O)C2C(C=C(C)C)C2(C)C)CC1=O` (centres undefined), the AC50 in test [5] was 39.1 µM (active). Besides, the compound was classed as inactive in [5], in test [7], in [8], in test [10] and in [11].
For the compound `CC(Oc1ccc(Cl)cc1Cl)C(=O)O` (centres undefined), the call in [10] and in test [11] was inactive.
With `N#Cc1nn(-c2c(Cl)cc(C(F)(F)F)cc2Cl)c(N)c1S(=O)C(F)(F)F` (centres undefined), the compound was called inactive in [17], in [5], in test [13], in test [9], in test [10] and in test [11].
Take `CCOC(=O)CC(SP(=S)(OC)OC)C(=O)OCC` (centres undefined): the result (with PGR (gene 5241); in [15]; in test [5]; in test [13]; in [10]; in [11]) was inactive. Also, in test [17], the AC50 was 11.4 µM (active).
